# Where “and” joins values, the source holds several entries; their conditions need not be identical. Identical values can stand only once. Results filed as inconclusive are left out. Values without a mark were called inactive. Calls of active or inactive are those of the source. Calls come from the whole dose curve; as a rule, active = well fitted activation curve with a large enough effect in the repeat runs; inconclusive = weak or mixed curves, or effect the other way; inactive = no such curve, though single readings can be large or run the other way.
# Assay: qHTS assay to identify small molecule agonists of the estrogen related receptor signaling pathway with the pleiotropic PPARgamma coactivator (PGC) from Tox21 10K library (AID 1224842); note: nearly all actives have a fitted effect of over 15% in size
# Conditions: PGC/ERR reporter cell line, luciferase ONE-Glo, 18 h; series mostly up to 92.4 µM; activation: at the top concentration
# Description: National Center for Advancing Translational Sciences [NCATS] NIH Chemical Genomics Center [NCGC] U.S. Environmental Protection Agency [EPA] National Institutes of Environmental Health Sciences [NIEHS] National Toxicology Program [NTP] Assay overview: Estrogen related receptors (ERRs), the first orphan nuclear receptors discovered, play an important role in the control of cellular energy metabolism. ERRs are required for high-energy production in response to the environmental challenges. The pleiotropic PPARgamma coactivator (PGC) is a major partner of ERR and a key regulator in energy homeostasis. Together they have been implicated in the etiology of metabolic disorders such as Type 2 diabetes and metabolic syndrome. ERR-alpha was also identified as an adverse marker for breast cancer progression; ERR-alpha-positive tumors have a poor prognosis. To screen and to identify environmental compounds that perturb the PGC/ERR signaling pathways could provide valuable information for potential therapeutic or preventive measures in the treatment of metabolic disease. For identifying PGC/ERR agonists, PGC/ERR cell line (provided by NTP) has been used to screen Tox21 10K library.
# Assay Protocol Summary: The PGC/ERR cells were dispensed at 2,000 cells/5 ul/well in 1536-well white plates using a Multidrop dispenser. After the assay plates were incubated at a 37 C/5% CO2 incubator for 6 hours, 23 nL of compounds dissolved in DMSO, positive and negative controls or DMSO only was transferred to the assay plate by a pin tool. The plates were incubated at 37 C for 18 hours. 4 ul/well of One-Glo reagent was added into the assay plates using a Flying Reagent Dispenser. After 30-minute incubation at room temperature, the luminescence intensity in the plates was measured using a ViewLux plate reader.
# % is set by controls: 0 for no effect and ±100 for the full control effect; potency is the fitted concentration of half-maximal effect.
Compound,activation,Potency
C=CCOCC1CO1 (stereo not given),-2.6%,
CC[N+]1(C)CCCC(OC(=O)C(O)(c2ccccc2)c2ccccc2)C1 (stereo not given),2.86% [at 42.5 µM],
COc1cc(CC(C)N)c(OC)cc1Br (stereo not given),-12.2%,
O=C(NCNC(=O)NC1C(=O)NC(=O)N1CO)NC1C(=O)NC(=O)N1CO (stereo not given),5.03%,
Nc1ccccc1C(=O)OCCc1ccccc1,,1.09 µM (active) and 1.37 µM (active)
O=C(O)c1ccc(=O)[nH]c1,4.38% [at 42.5 µM],
O=[N+]([O-])/C=C/c1ccccc1,,9.85 µM (active) and 13.7 µM (active)
N#CC1(N=NC2(C#N)CCCCC2)CCCCC1,3.44%,
CCC1(C2=NCCN2)Cc2ccccc2O1 (stereo not given),-0.386% [at 42.5 µM],
CCCC(C)(COC(N)=O)COC(=O)NC(C)C (stereo not given),,inactive
CCCCNC(=O)OCC#CI,,inactive
C[CH2][Hg][S]c1ccccc1C(=O)O,,1.22 µM (active) and 2.37 µM (active)
CCCC[N+](CCCC)(CCCC)CCCC,-7.25%,
CC(=O)NNc1ccccc1,0.701%,
O=[N+]([O-])O[C@H]1CO[C@H]2[C@@H]1OC[C@H]2O[N+](=O)[O-],5% [at 42.5 µM],
C=CCc1ccccc1O,3.66%,
O=S(=O)(c1ccccc1)c1ccccc1,-0.159%,
CN(C)c1ccc(N=O)cc1,,9.72 µM (active) and 8.63 µM (active)
CC(C)CCCCCCCOC(=O)c1ccccc1C(=O)OCCCCCCCC(C)C,-5.81%,
C1CS1,-11%,

Compound,activation,Potency
COc1ccc(C(=O)c2c(C)n(CCN3CCOCC3)c3ccccc23)cc1,-7.49% [at 42.5 µM],
CCOC(=O)c1cncn1C(C)c1ccccc1 (stereo not given),0.457% [at 42.5 µM],
O=C(N[C@H]1CN2CCC1CC2)c1ccc2c(c1)OCCO2,3.91%,
C[C@H]1[C@@H]2Cc3ccc(O)cc3[C@@]1(C)CCN2C,0.478% [at 240 µM],
CCCCOC(=O)CCC(=O)OCCCC,-2.76%,
Clc1ccccc1,1.73%,
CCCSP(=S)(OCC)Oc1ccc(SC)cc1 (stereo not given),-0.264%,
COc1ccc(C(O)(c2cncnc2)C2CC2)cc1 (stereo not given),1.89%,
NP(N)(=O)NC(=O)c1ccc(F)cc1,-2.2% [at 42.5 µM],
O=C(Cc1ccccc1)OCCc1ccccc1,0.8%,
N#CC(C#N)=C(C#N)C#N,-6.57%,
C=C(Cl)Cl,12.7%,
c1ccc2c(c1)sc1ccccc12,,inactive
COC1=CC(=O)O[C@@H](/C=C/c2ccc3c(c2)OCO3)C1,-18.3%,
O=[N+]([O-])c1cc(Cl)c(Cl)cc1Cl,-5.93%,
C[C@@H]1C[C@@H]([C@H](O)CC2CC(=O)NC(=O)C2)C(=O)[C@@H](C)C1,,inactive
CCCCCCCCn1sccc1=O,,inactive
CC(C)(C)NCC(O)c1ccccc1Cl (stereo not given),4.27% [at 42.5 µM],
CCC(C)(C)c1ccc(O)c(C(C)(C)CC)c1,,inactive
ClCc1ccccc1Cl,4.46%,
